Bioassay records deposited in PubChem by several laboratories.
The list is not random: actives were taken first. Their share in the collection is about 3.4%.
TWEAK-Fn14 inh – inhibitors of TWEAK-Fn14 interaction signaling | AID 1159606 | actives 2% (n = 360,000) | TWEAK-stimulated Fn14 reporter cells, luciferase luminescence, 8 h | inhibition, % at 10 µM; in the data active means inhibition above about 50%
MITF TRPM1 inh – inhibitors of MITF-driven TRPM1 promoter in melanoma cells | SK-MEL-5 TRPM1 promoter luciferase, 24 h | actives 0.83% (n = 330,000) | AID 488899 | inhibition, % at 12.5 µM;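 active means mean inhibition across replicates of 60% or more, whatever share of single replicates reaches that level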
Shn3 inh set2 – inhibitors of Schnurri-3 3'UTR reporter in osteoblasts; Clone20 osteoblast Shn3 3'UTR firefly luciferase, 24 h; actives 0.52% (n = 360,000); inhibition, % at 12.5 µM;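 active means mean inhibition of at least 75% with every replicate also reaching 75%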;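 further: 0% = median of neutral control wells and 100% = pilot-screen positive control compound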
HIF-2a inh – HIF-2a inhibition; inhibition, % at 18.8 µM; AID 624352; actives 0.72% (n = 360,000); 786-0 RCC cells HIF-2a reporter, luciferase luminescence, overnight;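 active means inhibition of the luminescence signal of 40% or more relative to plate controls, in a single-dose primary screen at 18.75 µM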
TROY NFkB inh – inhibitors of TROY-dependent NF-kB signaling; AID 1347056; inhibition, % at 10 µM; Q293 LMP1-TROYcd NF-kB luciferase reporter, 4 h; actives 0.98% (n = 360,000);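 active means compounds whose plate-normalised and pattern-corrected inhibition of the luciferase reporter signal at the single screening dose is 50% or more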
LMP1 NFkB inh – inhibitors of Epstein-Barr LMP1-induced NF-kappaB reporter. AID 504558. LMP1-induced NF-kappaB luciferase reporter cells, luminescence. inhibition, % at 12.5 µM. actives 0.69% (n = 350,000); in the data active means inhibition above about 41%;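 further: 0% = neutral control wells and 100% = reference inhibitor control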
Mdm2-MdmX confirm – Mdm2/MdmX (human) interaction inhibition, confirmed; inhibition, % at 8 µM; actives 99% (n = 740); SaOS-2 split-luciferase Mdm2/MdmX complementation, luminescence; shares compounds with HIF-2a inh;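 active means mean inhibition of the luminescence signal across two replicates at or above 26 percent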
Target sequence (O15151 whole entry, looked up): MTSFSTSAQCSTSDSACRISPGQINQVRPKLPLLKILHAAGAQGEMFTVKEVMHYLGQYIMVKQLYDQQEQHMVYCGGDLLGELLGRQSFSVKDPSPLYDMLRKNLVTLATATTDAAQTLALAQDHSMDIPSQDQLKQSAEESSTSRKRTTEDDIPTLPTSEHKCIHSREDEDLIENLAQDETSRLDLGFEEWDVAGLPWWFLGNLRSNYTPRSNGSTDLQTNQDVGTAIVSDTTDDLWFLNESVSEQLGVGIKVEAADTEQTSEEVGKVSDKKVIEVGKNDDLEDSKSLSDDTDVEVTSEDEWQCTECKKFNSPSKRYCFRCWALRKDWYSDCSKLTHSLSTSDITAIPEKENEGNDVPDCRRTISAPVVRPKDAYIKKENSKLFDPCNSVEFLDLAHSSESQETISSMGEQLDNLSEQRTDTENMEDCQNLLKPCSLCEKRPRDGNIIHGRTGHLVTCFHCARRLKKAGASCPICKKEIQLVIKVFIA
Target sequence (Q00987 whole entry, looked up): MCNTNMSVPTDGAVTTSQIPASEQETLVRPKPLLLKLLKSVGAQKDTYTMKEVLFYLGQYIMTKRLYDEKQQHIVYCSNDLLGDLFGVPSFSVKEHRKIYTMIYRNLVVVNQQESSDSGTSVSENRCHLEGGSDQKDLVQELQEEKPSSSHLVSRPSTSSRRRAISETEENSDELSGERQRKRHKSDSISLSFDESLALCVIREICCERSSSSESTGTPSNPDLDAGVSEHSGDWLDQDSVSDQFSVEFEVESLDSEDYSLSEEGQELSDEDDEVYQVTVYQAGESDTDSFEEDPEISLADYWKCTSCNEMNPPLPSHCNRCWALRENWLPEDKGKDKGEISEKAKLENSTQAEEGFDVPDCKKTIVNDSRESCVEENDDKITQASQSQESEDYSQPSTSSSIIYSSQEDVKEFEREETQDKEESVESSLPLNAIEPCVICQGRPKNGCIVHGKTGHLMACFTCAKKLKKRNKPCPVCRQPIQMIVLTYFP
HIF-2a inh conf – HIF-2a inhibition, single concentration confirmation. 786-0 RCC cells, HIF-2a luciferase reporter luminescence, overnight. actives 56% (n = 1,800). inhibition, % at 18.8 µM. shares compounds with HIF-2a inh;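 active means mean inhibition across four replicates of at least 40 percent at the single tested concentration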
HIF-1a cs – counter-screen for HIF-2a inhibitors: HIF-1a inhibition in MiaPaCa-2 cells. shares compounds with HIF-2a inh. MiaPaCa-2 HIF-1a luciferase reporter, desferoxamine, overnight. inhibition, % at 18.8 µM. actives 72% (n = 1,800). AID 651589;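 active means mean inhibition of the reporter signal across four replicates at the single tested dose of 50% or more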
* = called active by the depositor.

What do the screens show for `CC(C)c1ccc(C(=O)OCC(=O)Nc2cccc(S(=O)(=O)NC3=NCCC3)c2)cc1`?
TWEAK-Fn14 inh: 13; Shn3 inh set2: -16; HIF-2a inh: 8; TROY NFkB inh: 7; LMP1 NFkB inh: 7

What do the screens show for `COc1cccc(OCCNS(=O)(=O)c2ccccc2[N+](=O)[O-])c1`?
TWEAK-Fn14 inh: -12; MITF TRPM1 inh: 1; Shn3 inh set2: 12; HIF-2a inh: -25; TROY NFkB inh: -12; LMP1 NFkB inh: -3

How did N#C/C(=C\c1ccccc1C(F)(F)F)C(=O)Nc1ccccc1 do in these assays?
TWEAK-Fn14 inh: -82; MITF TRPM1 inh: -71; Shn3 inh set2: 10; HIF-2a inh: -2; TROY NFkB inh: -69; LMP1 NFkB inh: 8

Results for O=C(O)C(CCc1ccccc1)N1C(=O)c2ccccc2C1=O (stereo not drawn) ?
TWEAK-Fn14 inh: 30; MITF TRPM1 inh: -1; Shn3 inh set2: 10; HIF-2a inh: 18; TROY NFkB inh: 1; LMP1 NFkB inh: -5

How did COc1ccc(-n2c(=S)[nH]c3cc(C(=O)Nc4ccc(F)cc4)ccc3c2=O)c(OC)c1 do in these assays?
TWEAK-Fn14 inh: 44; MITF TRPM1 inh: inconclusive; Shn3 inh set2: 69; HIF-2a inh: 6; TROY NFkB inh: 12; LMP1 NFkB inh: 6

How did CCCOC(=O)Cn1cnc2scc(-c3ccc(OC)cc3)c2c1=O do in these assays?
TWEAK-Fn14 inh: -11; MITF TRPM1 inh: 7; Shn3 inh set2: -7; HIF-2a inh: 22; TROY NFkB inh: 7; LMP1 NFkB inh: 0

What do the screens show for `COc1ccc2cc1Oc1ccc(cc1)CC1c3c(cc(OC)c4c3Oc3cc5c(cc3O4)CCNC5C2)CCN1C` (stereo not drawn)?
TWEAK-Fn14 inh: -66; MITF TRPM1 inh: 109*; Shn3 inh set2: 54; HIF-2a inh: 54*; TROY NFkB inh: 2; LMP1 NFkB inh: -32; HIF-2a inh conf: 3; HIF-1a cs: 106*

How did CN(C)N1C(N)=C(C#N)C(c2ccc(Br)cc2)C2=C1CC(C)(C)CC2=O (stereo not drawn) do in these assays?
TWEAK-Fn14 inh: 12; MITF TRPM1 inh: 6; Shn3 inh set2: 13; HIF-2a inh: 6; TROY NFkB inh: -3; LMP1 NFkB inh: 7

Results for C#CCNC(=O)C[C@@H]1C[C@@]2(C(=O)OCC)CCCC=C2N(Cc2ccccc2)C1=O ?
HIF-2a inh: -8

What do the screens show for `Cn1c(=O)c2c(nc(CN3CCc4ccccc4C3)n2Cc2cccc(Cl)c2)n(C)c1=O`?
TWEAK-Fn14 inh: 36; Shn3 inh set2: 26; HIF-2a inh: 43*; TROY NFkB inh: 38; LMP1 NFkB inh: -15; HIF-2a inh conf: 15; HIF-1a cs: 76*

How did CC(C)(C)C(=O)NC(=S)NNC(=O)c1ccncc1 do in these assays?
TWEAK-Fn14 inh: -26; MITF TRPM1 inh: 11; Shn3 inh set2: 4; HIF-2a inh: -16; TROY NFkB inh: -15; LMP1 NFkB inh: 5

Results for CC(C)C(NC(=O)OCc1ccccc1)C(=O)NC(Cc1c[nH]c2ccccc12)C(=O)O (stereo not drawn) ?
TWEAK-Fn14 inh: 3; Shn3 inh set2: 4; HIF-2a inh: 17; TROY NFkB inh: 13

How did CCN(CC)C(=O)[C@H]1C[C@H](CC(=O)NCCCN(C)C)C(=O)N2CCc3c([nH]c4cc(-c5ccco5)ccc34)[C@]12C do in these assays?
TWEAK-Fn14 inh: 17; MITF TRPM1 inh: -9; Shn3 inh set2: -13; HIF-2a inh: -32; TROY NFkB inh: -5; LMP1 NFkB inh: -1

How did COc1cc(Br)cc(/C=C/c2ccc3cccc(O)c3n2)c1OC do in these assays?
TWEAK-Fn14 inh: 0; MITF TRPM1 inh: 23; Shn3 inh set2: 1; HIF-2a inh: -7; TROY NFkB inh: -27; LMP1 NFkB inh: 9

How did COc1ccc(-c2cc(N)n(S(=O)(=O)c3c(F)c(F)c(F)c(F)c3F)n2)cc1OC do in these assays?
TWEAK-Fn14 inh: 51*; MITF TRPM1 inh: 98*; Shn3 inh set2: 83; HIF-2a inh: 86*; TROY NFkB inh: 9; LMP1 NFkB inh: 16; HIF-2a inh conf: 99*; HIF-1a cs: 104*

Results for CC1=C(C)/C(=N\OS(=O)(=O)c2ccccc2)C=CC1=O ?
TWEAK-Fn14 inh: 29; MITF TRPM1 inh: 44; Shn3 inh set2: 79; HIF-2a inh: 86*; TROY NFkB inh: -20; LMP1 NFkB inh: -11; Mdm2-MdmX confirm: 103*

How did O=C(CSc1ncnc2c1nnn2Cc1ccccc1)NC1CCCC1 do in these assays?
TWEAK-Fn14 inh: 9; MITF TRPM1 inh: -9; Shn3 inh set2: 2; HIF-2a inh: 17; TROY NFkB inh: 17; LMP1 NFkB inh: 5

Results for Cc1cccc(C)c1NS(=O)(=O)c1ccc(NC(=O)c2ccc(Cl)c([N+](=O)[O-])c2)cc1 ?
TWEAK-Fn14 inh: 87*; MITF TRPM1 inh: -6; Shn3 inh set2: 18; HIF-2a inh: 91*; TROY NFkB inh: 68*; LMP1 NFkB inh: 12; Mdm2-MdmX confirm: 102*; HIF-2a inh conf: 25; HIF-1a cs: 108*

Results for CC(=O)n1cc(N(C(=O)CCl)c2ccc(Cl)cc2)c2ccccc21 ?
TWEAK-Fn14 inh: 64*; Shn3 inh set2: 57; HIF-2a inh: 83*; TROY NFkB inh: -41; HIF-2a inh conf: 98*; HIF-1a cs: 108*

What do the screens show for `COc1cccc(-c2sc3ccccc3c2-c2ccc(OCCN(C)C)cc2)c1`?
TWEAK-Fn14 inh: -9; MITF TRPM1 inh: 18; Shn3 inh set2: 13; HIF-2a inh: 79*; TROY NFkB inh: 23; LMP1 NFkB inh: 89*; HIF-2a inh conf: 19; HIF-1a cs: 107*

Results for COc1ccccc1N1CCN(Cc2cc(=O)oc3ccccc23)CC1 ?
TWEAK-Fn14 inh: 5; Shn3 inh set2: -1; HIF-2a inh: 4; TROY NFkB inh: 0

What do the screens show for `CCCCNC(=O)C1(C)CCCCN1C(=O)c1cccs1` (stereo not drawn)?
TWEAK-Fn14 inh: 17; Shn3 inh set2: 6; HIF-2a inh: -10; TROY NFkB inh: -10

How did O=C(CSc1nnc(-c2cccs2)n1C1CC1)NCC1CCCO1 (stereo not drawn) do in these assays?
TWEAK-Fn14 inh: 6; MITF TRPM1 inh: 5; Shn3 inh set2: 3; HIF-2a inh: 6; TROY NFkB inh: -9; LMP1 NFkB inh: 7

Results for COc1ccc(NC(=O)CCNC(=O)c2ccccc2Cl)cc1S(=O)(=O)N1CCCCC1 ?
TWEAK-Fn14 inh: 6; Shn3 inh set2: -3; HIF-2a inh: -4; TROY NFkB inh: -17; LMP1 NFkB inh: -1
